Assay results published in PubChem BioAssay.
For some assays here: Potency and affinity values are given separately. Activity calls are given as the source filed them.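 The calls were made as follows, unless noted: active = fitted half-maximal concentration within the tested range, moderate curve steepness, significant signal drop, and little compound fluorescence or bead-linkage interference; inactive = the rest.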

What was measured:
[1] = biological target: Cell division control protein 42 homolog (Homo sapiens) (UniProt P60953); assay: activated mutant Cdc42 GTP-binding inhibitors, dose response, biochemical, multiplex bead flow cytometry, Bodipy-FL-GTP (AID 1333;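 active = fitted half-maximal concentration within the tested dose range, moderate curve steepness, a statistically real signal drop, and little compound fluorescence or tag-binding interference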)
[2] = biological target: Cell division control protein 42 homolog (Homo sapiens) (UniProt P60953); assay: wildtype Cdc42 GTP-binding inhibitors, dose response, biochemical, multiplex bead flow cytometry, Bodipy-FL-GTP (AID 1334); settings: bead-based flow cytometry, Bodipy-FL-GTP binding to GST-Cdc42; at 100 µM (top of the series) unless noted
[3] = biological target: GTPase HRas (Homo sapiens) (UniProt P01112); assay: inhibitors of GTP binding to wildtype Ras, dose response, biochemical, multiplex bead flow cytometry (AID 1335;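 active = fitted half-maximal concentration within 10 nM to 100 µM, steepness 0.5 to 2, significant signal drop, low assay interference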); settings: bead-based flow cytometry, Bodipy-GTP binding to GST-Ras; at 100 µM (top of the series) unless noted
[4] = system: Ras-related protein Rab-7a (dog), GTP binding; assay: Rab7 GTP binding inhibitors, potency, dose response, biochemical, wildtype, multiplex bead flow cytometry (AID 1336; call rule not given here)
[5] = biological target: Ras-related C3 botulinum toxin substrate 1 (Homo sapiens) (UniProt P63000); assay: wildtype Rac1 GTP binding inhibitors, dose response, biochemical, multiplex bead flow cytometry (AID 1340;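 active = dose curve with midpoint inside tested range, moderate steepness, plateau gap beyond fit error, low compound glow and bead-link interference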); settings: GST-Rac1 beads, Bodipy-FL-GTP binding; at 100 µM (top of the series) unless noted
[6] = biological target: GTPase HRas (Homo sapiens) (UniProt P01112); assay: activated Ras mutant GTP binding inhibitors, dose response, biochemical, multiplex bead flow cytometry (AID 1341;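 active = dose-response curve with midpoint inside the tested range, moderate steepness, significant amplitude and little compound fluorescence or bead-attachment interference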;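 also: GST-tagged constitutively activated Ras mutant immobilized on beads and multiplexed with other GTPases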)

Chain of Cell division control protein 42 homolog (Homo sapiens) (P60953 whole entry, looked up): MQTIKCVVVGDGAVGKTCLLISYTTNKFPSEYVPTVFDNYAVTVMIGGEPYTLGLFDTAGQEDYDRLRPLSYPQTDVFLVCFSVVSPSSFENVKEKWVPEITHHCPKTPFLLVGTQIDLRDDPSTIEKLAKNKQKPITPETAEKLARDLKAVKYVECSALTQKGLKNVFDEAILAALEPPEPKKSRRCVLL
Chain of GTPase HRas (Homo sapiens) (P01112 whole entry, looked up): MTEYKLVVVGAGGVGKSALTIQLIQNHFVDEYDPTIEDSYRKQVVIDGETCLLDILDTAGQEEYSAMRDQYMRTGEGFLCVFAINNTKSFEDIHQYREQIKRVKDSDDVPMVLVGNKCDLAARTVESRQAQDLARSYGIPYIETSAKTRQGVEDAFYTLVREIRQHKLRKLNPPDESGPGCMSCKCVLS

Compound | outcome [1] | fluorescence, percent of control (lower = inhibition) [2] | GTP binding, percent of control [3] | outcome [4] | GTP binding signal, raw median fluorescence (lower = inhibition) (MCF (arbitrary fluorescence units)) [5] | outcome [6]
CCC(C)N1C(=O)/C(=C/c2c(NCCCOC(C)C)nc3c(C)cccn3c2=O)SC1=S (stereo unspecified) | inactive | 130% | 136% | inactive | 244 | inactive
Cc1c(NS(=O)(=O)c2ccc3c(c2)Cc2ccccc2-3)c(=O)n(-c2ccccc2)n1C | inactive | 30.4% | 80% | inactive | 238 | inactive
CCOc1ccc2c(c1)c(N=NC(=N)N)c(O)n2C | inactive | 32.4% | 70.3% | inactive | 165 | inactive
CCOC(=O)c1sc(NC(=O)CSc2nnc(Cc3ccccc3)o2)c(C#N)c1C | inactive | 36.5% | 56.1% | inactive | 118 | inactive
O=S1(=O)N=C(N(CCO)/N=C/c2ccccc2)c2ccccc21 | inactive | 31.3% | 63.2% | inactive | 139 | inactive
O=C(CCc1nc2ccccc2[nH]c1=O)OCC(=O)N1CCc2ccccc21 | inactive | 36.8% | 82.6% | inactive | 280 | inactive
CCCNC(=O)C(=O)NCc1ccccn1 | inactive | 41.2% | 91.1% | inactive | 323 | inactive
CC(C)Cc1csc(NC(=O)c2ccccc2Cl)c1C(=O)O | inactive | 29.8% | 74.3% | inactive | 214 | –
COc1ccc(C(=O)c2c(O)cc(-c3ccc(OC)cc3)oc2=O)cc1 | inactive | 52.9% | 70.9% | inactive | 249 | –
CC(C)(C)c1ccc(OCCSc2nc3ccccc3n2CC(=O)O)cc1 | inactive | 52.3% | 87.1% | inactive | 35.4 | inactive
COc1cc(-c2cc(=O)c3c(O)cc(O)cc3o2)ccc1O | inactive | 36% | 84.7% | inactive | 189 | inactive
COc1ccccc1OCCn1cc(C(=O)O)c2cc(C)ccc21 | inactive | 62.1% | 212% | inactive | 57.3 | inactive
O=C(CSc1ccccc1)Nc1ccc(C(=O)Nc2cccc(O)c2)cc1 | inactive | 33.6% | 77.9% | inactive | 193 | inactive
COc1ccc(C(=O)C2CCCN(C(=O)c3cc4nc(C)cc(C)n4n3)C2)cc1F (stereo unspecified) | inactive | 41.4% | 95.1% | inactive | 274 | inactive
CN(C)c1ccc(/C=C2\SC(=S)N(Nc3ncc(C(F)(F)F)cc3Cl)C2=O)cc1 | inactive | 139% | 236% | inactive | 230 | inactive
Cc1ccc(C(=O)O)c(OCc2ccccc2C)c1 | inactive | 62.4% | 208% | inactive | 59.3 | inactive
Oc1c(C=Nc2ccccc2)sc(=S)n1Cc1ccccc1 | inactive | 34.6% | 75.7% | inactive | 232 | inactive
O=C(O)c1cccnc1OCc1ccccc1 | inactive | 88.8% | 103% | inactive | 63.4 | inactive
Cc1ccc(OCCn2cc(C(=O)O)c3ccccc32)cc1C | inactive | 60.4% | 85.4% | inactive | 32.5 | inactive
Nc1nn2c(-c3ccccc3)cc(=O)[nH]c2c1N=Nc1ccc(Br)cc1 | inactive | 27.4% | 78.1% | inactive | 197 | inactive

Compound | outcome [1] | fluorescence, percent of control (lower = inhibition) [2] | GTP binding, percent of control [3] | outcome [4] | GTP binding signal, raw median fluorescence (lower = inhibition) (MCF (arbitrary fluorescence units)) [5] | outcome [6]
COc1ccccc1NC(=O)CSc1ccc2nnc(-c3cccnc3)n2n1 | inactive | 36.4% | 49% | inactive | 114 | inactive
Cc1ccc(Nc2nc(N)c(C#N)c(CC#N)c2C#N)cc1 | inactive | 36.6% | 85.9% | inactive | 224 | inactive
Oc1ccc(NC(=S)N=Nc2c(O)[nH]c3ccc(Br)cc23)cc1 | inactive | 33.1% | 78.4% | inactive | 200 | inactive
NC(=O)c1cc2ccccc2o/c1=N/NC(=O)c1cccs1 | inactive | 33.4% | 69.6% | inactive | 167 | inactive
COc1ccc(-c2nnc(CSc3nc4ccccc4c(=O)n3C)o2)cc1OC | inactive | 39.2% | 87.3% | inactive | 320 | inactive
Cn1c(SCC(=O)Nc2cc(C(C)(C)C)nn2-c2ccccc2)nc2ccccc21 | inactive | 46.2% | 64.7% | inactive | 0 | inactive
O=C(Nc1cccc(-c2nnc(-c3ccco3)o2)c1)c1ccccc1 | inactive | 33.7% | 76.1% | inactive | 190 | inactive
O=C(O)C1C2C=CC(C2)C1C(=O)N1CCOCC1 (stereo unspecified) | inactive | 53.2% | 66.4% | inactive | 216 | inactive
Cc1cc(C(=O)O)sc1CNc1ccc(Cl)cc1 | inactive | 63.1% | 88.6% | inactive | 34.7 | inactive
COc1ccc(-n2c(NC(=O)c3ccc(Br)o3)c(C#N)c3nc4ccccc4nc32)cc1 | inactive | 24.6% | 72.7% | inactive | 169 | inactive
CSc1nsc(SC)c1NC(=O)OC1CCCCC1 | inactive | 43% | 63.4% | inactive | 196 | inactive
COCCOC(=O)c1c(C)oc2ccc(OC(=O)c3ccc4c(c3)OCO4)cc12 | inactive | 31.7% | 83.9% | inactive | 262 | inactive
O=[N+]([O-])c1cc(Br)c(O)c(C=Nc2ccc(N3CCOCC3)cc2)c1 | inactive | 30.7% | 79.8% | inactive | 218 | inactive
N=c1oc2ccc3ccccc3c2cc1-c1nc(-c2ccccc2)cs1 | inactive | 32.3% | 75% | inactive | 209 | inactive
O=C(NCCc1c[nH]c2ccccc12)c1cccc(S(=O)(=O)Nc2ccccc2Cl)c1 | inactive | 32.1% | 71.4% | inactive | 175 | inactive
O=C1NC(=S)N/C1=C/c1cc([N+](=O)[O-])ccc1O | inactive | 60.7% | 157% [at 33.3 µM] | inactive | 185 [at 33.3 µM] | inactive
Cc1cccc(Nc2nc(NCc3ccco3)c3ccccc3n2)c1 | inactive | 39.2% | 54.7% | inactive | 142 | inactive
Cc1n[nH]c(=S)c2nn(-c3ccccc3F)c(C)c12 | inactive | 48.5% | 62.5% | inactive | 179 | inactive
CC(=O)c1c(C)[nH]c(C(=O)N2CCc3ccccc3C2)c1C | inactive | 107% | 192% | inactive | – | –
CCN(CC)c1ccc(-c2nn3c(-c4cccnc4)nnc3s2)cc1 | inactive | 72.7% | 46.9% | inactive | 126 | inactive

Compound | outcome [1] | fluorescence, percent of control (lower = inhibition) [2] | GTP binding, percent of control [3] | outcome [4] | GTP binding signal, raw median fluorescence (lower = inhibition) (MCF (arbitrary fluorescence units)) [5] | outcome [6]
O=C1/C(=C\c2ccc(-c3ccccc3Cl)o2)SC(=S)N1CC1CCCO1 (stereo unspecified) | inactive | 29.8% | 35.9% | inactive | 116 | inactive
COc1ccc(C(=O)N[C@H](C(=O)OCc2cc(=O)oc3cc(C)ccc23)C(C)C)cc1 | inactive | 50.4% | 63.8% | inactive | 202 | inactive
Nc1[nH]n2c(=O)c3c(nc2c1N=Nc1ccccc1)CCCC3 | inactive | 31% | 41.6% | inactive | 109 | inactive
COc1cccc(C(=O)O)c1OCc1c(C)cccc1C | inactive | 58.8% | 204% | inactive | 54.1 | inactive
COc1ccc(-c2cc(C(F)(F)F)n3nc(C(=O)O)cc3n2)cc1OC | inactive | 30.7% | 67.7% | inactive | 140 | inactive
O=C(Nc1cccc(-c2nc3ncccc3o2)c1)c1sc2ccccc2c1Cl | inactive | 88.9% | 340% | inactive | 343 | inactive
Cc1ccc(C(=O)Nn2c(O)c(C=C3N=c4ccccc4=N3)sc2=S)cc1 | inactive | 47.7% | 50.4% | inactive | 129 | inactive
CSc1nc2ccc(NC(=O)C3CC(=O)N(Cc4ccco4)C3)cc2s1 (stereo unspecified) | inactive | 34% | 75.3% | inactive | 195 | inactive
COc1c(C)cccc1C(=O)NC(=S)Nc1ccc2c(c1)Cc1ccccc1-2 | inactive | 73.4% | 151% | inactive | 144 | inactive
CSc1nnc(C)c(/C=C/Nc2ccc(C)cc2)n1 | inactive | 74.9% | 144% | inactive | 155 | inactive
COc1cc(/C=C2/C(C)=C(C#N)c3nc(N)c(C#N)c(C)c32)ccc1OCC(=O)O | inactive | 25.9% | 62% | inactive | 161 | inactive
Oc1c(CN2CCOCC2)ccc2ccccc12 | inactive | 36.2% | 84.5% | inactive | 250 | inactive
Cn1c(=O)c2c(nc(N3CCc4ccccc4C3)n2C)n(C)c1=O | inactive | 36.7% | 76.9% | inactive | 193 | inactive
COc1ccc(N/C=C/c2nc(SC)nnc2C)cc1 | inactive | 31.3% | 72.4% | inactive | 183 | inactive
CCOC(=O)c1c(C)[nH]c(C)c1C(=O)COc1ncnc2cc([N+](=O)[O-])ccc12 | inactive | 33.9% | 76.2% | inactive | 186 | inactive
Cc1ccc([N+](=O)[O-])cc1-c1ccc(/C=C(\C#N)c2[nH]nc(N)c2C#N)o1 | inactive | 32.4% | 72.8% | inactive | 221 | inactive
COc1ccc2c(c1)c(C(=O)O)cn2CCOc1ccccc1C | inactive | 61.2% | 204% | inactive | 59.4 | inactive
Cc1ccc(NS(=O)(=O)c2cc(NC(=O)c3ccc4c(c3)NC(=O)CS4)ccc2Cl)c(C)c1 | inactive | 36.1% | 86.2% | inactive | 282 | inactive
CCNC(=O)c1cc2c(=O)n3cccc(C)c3nc2n(CCc2ccccc2)c1=N | inactive | 74% | 113% | inactive | 126 | inactive
CC1=NC(=O)C(N=Nc2ccccc2C(=O)O)N1c1ccccc1 (stereo unspecified) | inactive | 28.8% | 69.9% | inactive | 180 | inactive
